Measurements from PubChem BioAssay AID1578 (Sanford-Burnham Center for Chemical Genomics, 2009).
The campaign covered roughly 290,000 compounds. About 3,000 (1%) were called active. Cut-off read from the data, not from the text of the source: active = inhibition mostly above about 36% (no sharp cut-off); inactive = mostly below about 34%. The entries come from a sample that favours actives as a whole.

Experiment: inhibition of NOD1-driven NF-kB reporter – cell-based, luminescence, uHTS, primary screen (AID 1578);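 note: HEK-293T reporter cells stimulated with the NOD1 agonist gamma-tri-DAP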
Settings: NOD1-driven NF-kB luciferase reporter cells, at 4 µM, hits give high values

inhibition, active:
CCOC(=O)C(=Cc1ccccc1OC)C(=O)OCC 47.6%, O=C(Nc1nc2ccc(F)cc2s1)c1ccccn1 107%, CNc1ccccc1C(=O)OC(C)C(=O)Nc1ccc(Cl)cn1 (stereo unspecified) 54.3%, Cc1ccsc1/C=N/Nc1cccc(C(=O)O)c1 84%, C/C(=N\NC(=O)c1ccccc1NC(=O)c1ccc(Cl)cc1)c1ccncc1 60.4%, CC(=O)N1c2ccccc2C2(O)N=C(C)SC12 (stereo unspecified) 66.4%, COc1ccc2c(CC(=O)Nc3ccccc3OC)coc2c1 57.6%, CC(C)NC(=O)c1ccc(COc2ccc(C(C)(C)C)cc2)o1 29.6%, CC(=O)CSc1ccc(-c2nc3cc(C)c(C)cc3[nH]2)cn1 58.4%, Cc1ccc(C(NC(=O)N2CCCCC2)=C(Cl)Cl)cc1F 74%, c1ccc2c(CSc3ncnc4nc[nH]c34)cccc2c1 71.3%

inhibition, inactive:
CCCC1C(C#N)=C(N)Oc2n[nH]c(C(C)(C)C)c21 (stereo unspecified) -47.4%, COc1ccc(S(=O)(=O)N(C)CC(=O)N2CCCC2)cc1OC -5.3%, OC(CNc1ncnc2sccc12)c1ccccc1 (stereo unspecified) -2.4%, CCCOc1ccc2cc(-c3ccccn3)c(=O)oc2c1 41.1%, CN=c1scc(-c2cccs2)n1/N=C/c1ccc(O)c(O)c1O -24.6%, CCOC(=O)CC1C(=O)NCCN1c1nc2ccc(C)cn2c(=O)c1/C=C1\SC(=S)N(C(C)CC)C1=O (stereo unspecified) 20.6%, Cc1nnc(SCCn2c(N3CCCC(C)C3)nc3c2c(=O)[nH]c(=O)n3C)s1 (stereo unspecified) -9.1%, CN(Cc1nccn1C)C(=O)c1cc(COc2ccc3ncccc3c2)on1 -6.6%, Cc1c(C(=O)Nc2ccc3c(c2)OCO3)sc2nc(-c3ccccc3)cn12 -35.7%, Cc1ccc(Oc2cnc3ccccc3n2)cc1 18.8%, Cc1cc(OCc2ccc(C(=O)n3cccn3)o2)ccc1Cl -24.5%, CCOC(=O)c1c(NC(=O)C(=O)N/N=C/c2ccc(OCC)cc2)sc2c1CCCCC2 -14.4%, C(=C\c1ccncc1)/c1ccccc1 -7.3%, CCC(CC)c1nnc(NC(=O)c2ccc3c(c2)OCO3)s1 -53.7%, COc1ccc(N/C=C/C(=O)c2ccccc2)cc1 -59%, CC(C)(C)OC(=O)N1CCC(CC2CC(c3cccc(Br)c3)=NO2)(C(=O)NCC2CCCCC2)CC1 (stereo unspecified) -0.4%, COc1ccc(C(=O)Nn2c(SCC(=O)NCc3ccco3)nc3ccccc3c2=O)cc1 -0.3%, CCCN1C(=O)/C(=C/c2ccc3c(c2)OCO3)NC1=S -29.7%, Cc1ccc2nc(NC(=O)COC(=O)c3ccccn3)sc2c1 -22%, COc1ccc(S(=O)(=O)Nc2nc3ccccc3nc2Nc2ccc3c(c2)OCO3)cc1 7%, COc1ccccc1-n1cnc2sc(-c3ccccc3)cc2c1=O 30.1%, O=C(CSc1ccc2nnc(-c3ccncc3)n2n1)Nc1ccc2c(c1)OCCO2 9.6%, c1cncc(-c2nnc(C3CCCCC3)o2)c1 11.8%, O=C1c2cccnc2C(=O)N1c1cccc(-c2nc3ccccc3o2)c1 -23.4%, Cc1nn(-c2ccccc2)c2c1C(c1ccc(O)c(O)c1)N1C(=N2)C(Nc2ccccc2)=Nc2ccccc21 (stereo unspecified) -2.4%, Cc1cccc(C)c1NC(=O)NC1(C(=O)N2CCN3CCCC3C2)CCCCC1 (stereo unspecified) -19.2%, COc1ccc(C(C)(C)C)cc1NC(=O)CCNC(=O)c1ccco1 -35.1%, O=C(Nc1cccnc1)c1cccc(S(=O)(=O)N2CCOCC2)c1 -21%, O=C(NC(=S)Nc1cccc2cccnc12)c1ccccc1 -2.9%, O=C1/C(=C/c2ccc(O)cc2)COc2ccccc21 -6.1%, COc1ccc([N+](=O)[O-])cc1NC(=O)CSc1ccc2ccccc2c1 41.3%, Cc1cc(C2=NNC(=NC3CC3)SC2)c(C)n1-c1c(C)n(C)n(-c2ccccc2)c1=O -12.6%, COC(=O)c1cccc(NC(=O)CCSc2ccc(Cl)cc2)c1C -10.1%, Cc1cc(-n2c(C)cc(C(=O)CSc3nc(N)cc(=O)[nH]3)c2C)no1 9.7%, COC(=O)c1c(NC(=O)c2cccs2)sc2c1CCC(C)C2 (stereo unspecified) -32.6%, COc1ccc(-n2c(-c3ccc(Cl)cc3)c[n+]3c2CCc2ccccc2-3)cc1 20.5%, CC(=O)c1cccc(NC(=O)c2cnn3ccccc23)c1 -1%, O=C(OCc1nc2ccccc2s1)c1ccc([N+](=O)[O-])o1 -43.7%, O=c1c2ccccc2ncn1-c1ccc2c(c1)OCCO2 26.3%, CC(=O)c1ccc(NCC2COc3ccccc3O2)c([N+](=O)[O-])c1 (stereo unspecified) -11.7%, Cc1ccc(C(=O)N2CCCC(N3CCN(c4cccc(C(F)(F)F)c4)CC3)C2)s1 (stereo unspecified) -29.8%, NC(=O)c1c(NC(=O)C(=O)NCCCN2CCOCC2)sc2c1CCCC2 6%, Cc1ccc(-n2c(C)n[nH]c2=S)cc1C 3.4%, Cc1nc(Cl)c(C(=O)NCc2ccccc2)c(C)c1[N+](=O)[O-] -6.1%, CC(=O)C(C)Sc1nnc(-c2ccccc2F)n1C1CC1 (stereo unspecified) -26.2%, O=C(CCc1nc2ccccc2c(=O)[nH]1)Nc1ccc(F)cc1 -23.2%, CS(=O)(=O)N(CC(=O)NCC1CCCO1)c1cc(Cl)ccc1Cl (stereo unspecified) 2.4%, OC(CNCC1COc2ccccc2O1)COc1ccc(Cl)cc1 (stereo unspecified) -12.2%, O=C(CN1CCN(c2ccccc2)CC1)Nc1ccc(Oc2ccccc2)cc1 -2.2%, N#CCCN(C(=O)Nc1ccc(Cl)cc1)c1ccccc1 -13%
